Hit rate of the full screen: of about 5,500 compounds, about 2,000 (36%) were called active. Not shown: some 18% with an inconclusive outcome. Rule as the data show it: active = normalized growth mostly below about 0.91 (no sharp cut-off); inconclusive = no clear call, values can overlap the other calls; inactive = mostly above about 0.92. The list shows a part of the results.
Experiment: chemical genetic growth profiling, strain panel (AID 1159580);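 also: tested at 20 µM; growth read once vehicle control cultures reached saturation at 30 °C; 1 = growth at the plate median or of vehicle wells; lower values mean less growth of the strain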
Details: S. cerevisiae deletion strains, growth OD

Measured: normalized growth

COC(=O)c1cc2c(cn1)[nH]c1ccccc12
inactive: locus YAL040C, strain CLN3, stronger effect = lower value 0.978 | locus YCL061C, strain MRC1 (second series), stronger effect = lower value 1 | locus YDR150W, strain NUM1, stronger effect = lower value 0.999 | locus YDR363W, strain ESC2, stronger effect = lower value 0.996 | locus YER002W, strain NOP16, stronger effect = lower value 0.986 | locus YMR263W, strain SAP30, stronger effect = lower value 1 | locus YMR307W, strain GAS1, stronger effect = lower value 0.998 | locus YNL153C, strain GIM3, stronger effect = lower value 0.995 | locus YNL175C, strain NOP13, stronger effect = lower value 0.988 | locus YNL197C, strain WHI3, stronger effect = lower value 0.993 | locus YNL224C, strain SQS1, stronger effect = lower value 0.981 | locus YNL322C, strain KRE1, stronger effect = lower value 1.01 | locus YOR083W, strain WHI5 (second series), stronger effect = lower value 0.96 | locus YPL241C, strain CIN2, stronger effect = lower value 1

— PubChem BioAssay AID1159580 (chemical genetic matrix, 2015)
